Results as given in PubChem BioAssay AID687031 (Broad Institute, 2013).
The campaign covered roughly 1,400 compounds. About 50 (4%) were called active. These entries were drawn from the full list. Potency and affinity values are given separately. Unmarked numbers belong to inactive results.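 How the source made its calls: active means fitted curve reaches 30% CPE protection at or below the top valid dose, with every test run called active; inconclusive means test runs disagree, some active and some not; inactive means every test run inactive, including effects in the wrong direction.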

assay: antiviral rescue of DENV2-infected BHK-21 cells – cell-based, ATP luminescence, cherry-pick, dose response (AID 687031); conditions: BHK-21 DENV2 CPE protection, 5 d; series mostly up to 19.5 µM; CPE protection (higher = active): at the top concentration;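 further: 0% = infected DMSO wells and 100% = uninfected cell wells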

Structure (SMILES)	CPE protection (higher = active)
COc1ccc2ccccc2c1/C=N/NC(=O)c1ccccc1F	3.87%
Cc1ccccc1S(=O)(=O)N1CC[C@H]2[C@@H](CO)N(C)c3ccc(Br)cc3[C@H]21	2.06%
CCOc1ccc2[nH]c3ncccc3c(=O)c2c1	-4.21%
CC1(C(=O)NCc2cccs2)Cc2c(-c3cccc(C(F)(F)F)c3)ccnc2O1 (configuration not stated)	17%
CCc1nnc(NC(=O)c2ccc(F)c(S(=O)(=O)N3CCCCC3)c2)s1	-19.2%
O=C(C[C@H]1C[C@@H]2c3cc(NC(=O)CC4CC4)ccc3O[C@@H]2[C@H](CO)O1)NCc1ccccc1	-5.22%
CN(C)CC(=O)Nc1ccc2c(c1)[C@H]1C[C@H](CC(=O)NC3CCCCC3)O[C@@H](CO)[C@H]1O2	0.976%
Cc1ccc(NCC(=O)N/N=C/c2cccc(Br)c2)cc1	7.97%
CCCCCC(=O)N1C[C@@H](n2cc(C3CC3)nn2)[C@H](O)C[C@@H]1c1ccccc1	-7.51%
Cc1ccccc1CN1C(=O)CN(S(C)(=O)=O)CC1(C)C(=O)NCc1ccccc1 (configuration not stated)	-24.2%
COCCNC(=O)C1CCC(CNS(=O)(=O)c2ccc(F)cc2)CC1 (configuration not stated)	-10.5%
CC(=O)Nc1cccc(C(=O)OC(C)C(=O)NC(=O)NC2CCCCC2)c1 (configuration not stated)	-3.28%
CCOC(=O)C1=C(C)NC(=O)NC1c1ccc(N(C)C)cc1 (configuration not stated)	-0.681%
N#C[C@@H]1[C@H](c2ccc(-c3ccccc3F)cc2)[C@H](CO)N1C(=O)C1CC1	-0.808% [at 21 µM]
Cc1ccc(S(=O)(=O)N2CCOCC2)cc1NC(=O)CN(C)CC(=O)Nc1cccc(F)c1	-5.13%
CCN(CC(=O)Nc1c(F)cccc1F)C(=O)C1CCN(S(=O)(=O)c2ccc(F)cc2)CC1	-5.16%
COc1ccc(-c2cc(C(=O)NCCCN3CCCC3=O)c3ccccc3n2)cc1	-27.2%
CSc1cccc(NC(=O)CC2Oc3ccccc3NC2=O)c1 (configuration not stated)	-0.118%
CCOc1ccc(N(CC(=O)NC2CCCC(C)C2C)S(=O)(=O)c2c(C)noc2C)cc1 (configuration not stated)	-13.2%
Cn1c(=O)c2[nH]c(CCCCc3nc4ccccc4[nH]3)nc2n(C)c1=O	6.76%
Nc1ccc(CC(N)c2csc(Nc3cc(Oc4ccccc4)ncn3)n2)cc1 (configuration not stated)	-9.32%

Structure (SMILES)	CPE protection (higher = active)
COc1ccc(CC(N)c2csc(NC(=O)c3ccc(OC)cc3)n2)cc1 (configuration not stated)	-8.87%
CC(C)SCc1cc(N2CCCC2)nc(-c2ccccc2)n1	-9.75%
COc1ccccc1-c1noc2c1C(=O)N(Cc1cn(Cc3ccccc3)nn1)CC2	6.91%
COc1ccc2ccccc2c1-c1sc(Nc2ccccc2)n[n+]1-c1ccc(F)cc1	-20%
CNC[C@@H]1OCCCC[C@H](C)Oc2ccc(NS(=O)(=O)c3c(C)noc3C)cc2C(=O)N([C@@H](C)CO)C[C@@H]1C	4.03%
CC1CCCCC12NC(=O)N(CC(=O)NCc1cccs1)C2=O (configuration not stated)	2.88%
O=C(NCc1cccs1)c1cccc(Nc2nc3ccc(Br)cc3[nH]2)c1	-1.49%
CN(Cc1ccccc1)CC1CCCN(CCc2ccccc2F)C1 (configuration not stated)	3.08%
CC(C)Cc1ccc(C(C)C(N)=NCCc2ccccc2)cc1 (configuration not stated)	21.7%
CCN(C)C1CN(Cc2cn(Cc3ccc(F)cc3)nn2)S(=O)(=O)C1 (configuration not stated)	-3.5%
CCOc1ccc(Oc2nc(NCC(C)C)nc(OC)n2)nn1	-24.7%
NS(=O)(=O)c1ccc(CCNC(=O)C2CCCN2C(=O)c2cccs2)cc1 (configuration not stated)	-11.5%
O=C(NC(C(=O)N1CCCC1C(=O)NC1CCCC1)c1ccccc1)c1cccs1 (configuration not stated)	-11.5%
CCC(=O)N1CC2(C1)CN(C(=O)Nc1ccc(F)cc1)[C@H](CO)c1c2c2ccc(OC)cc2n1C	5.8%
Cc1ccc(-c2nc(N3CCN(C)CC3)c3ccccc3n2)cc1	12.5%
COc1ccc(/C=N/NC(=O)c2nc(-c3ccccc3)n(-c3ccccc3)n2)cc1OC	6.48%
CCCNC(=O)C[C@H]1CC[C@@H]2[C@H](COC[C@H](O)CN2C(=O)CC)O1	36.8%
CCNC(=O)C[C@H]1CC[C@H]2[C@@H](COC[C@H](O)CN2C(=O)c2cccnc2)O1	24.6%
Cc1ccc(SCCN2CCC(NC(=O)OCc3ccccc3)CCC2=O)cc1 (configuration not stated)	-8.36%
Cc1ccc(S(=O)(=O)Nc2ccc3c(c2)C(=O)N([C@@H](C)CO)C[C@@H](C)[C@H](CN(C)S(=O)(=O)c2ccc(Cl)cc2)OCCCC[C@@H](C)O3)cc1	-29.8%
CCc1cc(=O)oc2cc(OCC(=O)NC3CC(C)(C)NC(C)(C)C3)ccc12	3.18%

Structure (SMILES)	CPE protection (higher = active)
Cc1cc(OCC(=O)NC2CC(C)(C)NC(C)(C)C2)c(C)cc1Br	-5.56%
CC1(C(=O)NCc2ccccc2)CN(S(C)(=O)=O)CC(=O)N1CCc1ccc(O)cc1 (configuration not stated)	-2.07%
CC(C)CC1NC(=O)c2ccccc2-n2c1nc1ccccc1c2=O (configuration not stated)	-9.6%
Cc1ccc(S(=O)(=O)N(C)CC(=O)Oc2ccc(-c3nnco3)cc2)cc1	-21.8% [at 10 µM]
N#Cc1cc2cc3c(cc2nc1Cl)OCCO3	-12.1%
CCN(CC)C1CCN(Cc2c(C(=O)N3CCCCCCC3)nc3ccc(Cl)cn23)C1 (configuration not stated)	-11.9%
O=C(CN1CCc2cc3c(cc2C1)OCCCO3)Nc1ccccc1	17.2%
CN(C)CCCNc1cc(O)c2ncccc2c1	-6.23%
C/C=C/c1ccc([C@@H]2[C@@H](CO)N(C(C)=O)[C@@H]2CNC(=O)CC2CC2)cc1	4.22% [at 21 µM]
O=C(NCC1CC1)c1onc(CSc2ccc(F)c(F)c2)c1C(=O)NCC1CC1	10.7%
COc1cc(C)nc(N2CCC(C(=O)NCC3CCCO3)CC2)n1 (configuration not stated)	18.9%
O=C(NCCS(=O)(=O)N1CCN(c2ccccc2)CC1)C1CC1	14.1%
O=C(CCc1nnc(Cc2c[nH]c3ccccc23)o1)NCCC1CCCCO1 (configuration not stated)	17.1%
COC(=O)N1CCCCC1c1cc(C(=O)Nc2ccccc2Cl)no1 (configuration not stated)	-13.9%
COc1ccc(S(=O)(=O)N2CCCCC2c2cc(C(=O)Nc3ccccc3)no2)cc1 (configuration not stated)	23%
Cc1ccc([C@H]2C[C@@H](n3cc(-c4ccc(F)cc4)nn3)[C@H](O)CN2C(=O)c2cccs2)cc1	-9.7%
CCC(=O)N1CC[C@@H]2[C@@H](CO)Nc3ccc(-c4ccc(OC)cc4)cc3[C@@H]21	-14%
O=C(NCc1ccccc1)c1ccccc1	-3.58%
O=C(O)c1ccc(CNC(=O)C2CCCN2C(=O)OCc2ccccc2)cc1 (configuration not stated)	1.02%
Cc1ccc(OCc2nnc(SCc3cc(=O)[nH]c4ccccc34)n2-c2ccccc2)cc1	-15.6%
